Test results reported in the supplement of paper PMC11417369.
In all, about 25,000 sequences were measured (“ln(normalized median fluorescence intensity)”: median about 6.7, highest 2% from about 10 on). The full list was thinned out, with the highest values kept by preference.

The sequences below were run on PfHDP1 homeodomain (GST-tagged) (assay: gcPBM binding intensity (ln(normalized median fluorescence intensity)); higher = stronger DNA binding).
Procedure, shortened: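 Binding intensity is the highest Masliner-normalised natural-log median intensity over replicate spots in either probe orientation. To obtain it, GST-tagged P. falciparum DNA-binding domains made in E. coli were incubated for 1 h on an Agilent 4 × 180k array of primer-extended double-stranded 36-bp intergenic genomic probes plus negative controls. Detection used Alexa488 anti-GST antibody with scanning at 488 nm.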
“ATGATAATTATTAAGGGTACATAAAAATATATCTAT [XGTACX_site8969]” was tested, and the “gcPBM binding intensity (ln)” value was 6.36.
“CATATTTCTTTATTGGCACACATTTTTTCAATTATA [CACACA_site1618]” was tested, and the “gcPBM binding intensity (ln)” value was 6.87.
“GAACATTTATTGTGTGTGCACAATTCTTTTTTAACC [GTGCAC_site9697]” was tested, and the “gcPBM binding intensity (ln)” value was 10.2.
With “ATATAAACACTGAATGCATGCACATATATATATATA [TGCATGCA_site940]” the “gcPBM binding intensity (ln)” value was 9.37.
In the case of “ACTAAAAAATATATATGTACATAATAATATATTATT [XGTACX_site1260]”, the “gcPBM binding intensity (ln)” value was 6.66.
For “TTATATGCACTTTTTGCACACGTATGAATAACAAAA [CACACA_site1811]”, the “gcPBM binding intensity (ln)” value was 11.5.
With “CCCATGCATTTTTGCACACACATATATTTATAAATA [CACACA_site6785]” the “gcPBM binding intensity (ln)” value was 10.7.
For “ATAATTAGTTCAATTTTTTTTTTTTTTTTTTTTTTT [CACACA_negctrl_site1371]”, the “gcPBM binding intensity (ln)” value was 6.91.
For “TAAGGAAAAAATTATAGTACATAATAAATGTATATA [XGTACX_site8328]”, the “gcPBM binding intensity (ln)” value was 6.15.
In the case of “GTATATAATATTAGTGCACACACAAAAATGTACTAA [CACACA_site8112]”, the “gcPBM binding intensity (ln)” value was 10.3.
With “TTTTTTTTTAATCATGCACACTGTTAAAAGAATAAA [CACACA_site4817]” the “gcPBM binding intensity (ln)” value was 8.29.
“AAAATAAATAAATACACACACACGAATATATATATA [CACACA_site1683]” was tested, and the “gcPBM binding intensity (ln)” value was 8.57.
In the case of “ATATAATTACATTGATGTACACGAAATGATTAACAT [XGTACX_site5183]”, the “gcPBM binding intensity (ln)” value was 6.43.
“TGTAGTCTGGAGAAAAGTACATAGTATCTGATAACC [XGTACX_site2018]” was tested, and the “gcPBM binding intensity (ln)” value was 6.4.
For “TAAAAATTGCACAGAAGTACAGTATAAATATATATA [XGTACX_site3421]”, the “gcPBM binding intensity (ln)” value was 10.2.
With “AGACCTTTAATTTGTGTGCACATAATTAGTGTACAT [GTGCAC_site9434]” the “gcPBM binding intensity (ln)” value was 10.7.
For “ATAATATATTATTATAGTACTTTATTTTATTTTATG [XGTACX_site2387]”, the “gcPBM binding intensity (ln)” value was 6.65.
In the case of “TATATATATATTTTTTGTACATATTATATAATATAC [XGTACX_site5187]”, the “gcPBM binding intensity (ln)” value was 8.42.
With TCCAATTGTTCTAGTGTGCACATAAATAAATCTCAT the “gcPBM binding intensity (ln)” value was 11.
“CACACGCACGAACACACACACACACGCGCACATATA [CACACA_site6304]” was tested, and the “gcPBM binding intensity (ln)” value was 8.54.
With “AATCCACTTTTTTATGTTATACAATATAAATTAAAT [XGTACX_negctrl_site446]” the “gcPBM binding intensity (ln)” value was 6.71.
With “ACTGAAAAAAGAAATACACACATTCTGGATCAGATA [CACACA_site7760]” the “gcPBM binding intensity (ln)” value was 6.39.
In the case of “AATAAATAAAAAATTACACACATATTTATAAATATA [CACACA_site7584]”, the “gcPBM binding intensity (ln)” value was 6.4.
With “GTGTGCAAAAATTGTTGTACATTATATATAAAAAAA [XGTACX_site3246]” the “gcPBM binding intensity (ln)” value was 10.6.
In the case of “ACAGGAAAAAACAATTGTACATGTATATATATATAT [XGTACX_site7677]”, the “gcPBM binding intensity (ln)” value was 9.16.
“TTATGTTATATATACACACACAAAAGAAAAAAAAAA [CACACA_site2987]” was tested, and the “gcPBM binding intensity (ln)” value was 6.48.
For “TTTTGTTTATGTGTGCATTATATTATATTTTTTATT [TGCATGCA_negctrl_site146]”, the “gcPBM binding intensity (ln)” value was 10.2.
For “TTTTTTTAATAGTGTGCACACAATATACAGAAAAAA [CACACA_site8399]”, the “gcPBM binding intensity (ln)” value was 11.
In the case of “TATAATAATAATAATAGTACGTATTATTAAAAAACT [XGTACX_site10]”, the “gcPBM binding intensity (ln)” value was 6.58.
For “TTTCTATATGGATTTGCACACATAAAAATGCTTATA [CACACA_site8751]”, the “gcPBM binding intensity (ln)” value was 10.2.
“AGGATATGCAGACACACACACATATAGATTTATATA [CACACA_site7100]” was tested, and the “gcPBM binding intensity (ln)” value was 6.6.
“TTCTGCAGCAATGTTTTTTTTAAATATTTATATGGT [CACACA_negctrl_site1815]” was tested, and the “gcPBM binding intensity (ln)” value was 6.51.
For “TTTTTTTTTTATTAATGTACAAGATATATAATGTTA [XGTACX_site4809]”, the “gcPBM binding intensity (ln)” value was 6.16.
For “TTTTTTTCAATATTTGCACACGATTATAATATTTAA [CACACA_site2237]”, the “gcPBM binding intensity (ln)” value was 10.3.
In the case of “TATGTTATATAATATTGTACACAAAATGGTTTCTAT [XGTACX_site7686]”, the “gcPBM binding intensity (ln)” value was 6.73.
For “TAAAACTTATACAAATGTACAAATATATATATATAT [XGTACX_site4661]”, the “gcPBM binding intensity (ln)” value was 9.19.
For “CACTAATATATATACAGTACATAATAAAGTATATAA [XGTACX_site6875]”, the “gcPBM binding intensity (ln)” value was 6.16.
In the case of “ATGTAAAACATAAAATGTACATATTATACAAACTAT [XGTACX_site5797]”, the “gcPBM binding intensity (ln)” value was 6.87.
“TCATATAATATTTATATGCACACTTTTCTATATATA [CACACA_site4075]” was tested, and the “gcPBM binding intensity (ln)” value was 8.75.
For “TATAAAAATGTGCACACACACACATATTTATATTTA [CACACA_site6826]”, the “gcPBM binding intensity (ln)” value was 10.1.
For “TTTTGAAAAAATTTTTATAAAAGAATAAAATTATTA [XGTACX_negctrl_site570]”, the “gcPBM binding intensity (ln)” value was 6.06.
In the case of “TTTGTAGTTTGCACATGTACACATTTCAAAATAAAG [XGTACX_site7568]”, the “gcPBM binding intensity (ln)” value was 10.7.
In the case of “GAACACTAATAATGTTGTACACGTAATTATATATTT [XGTACX_site777]”, the “gcPBM binding intensity (ln)” value was 6.53.
“TTTATTAAAATATTCTCACACACCAAAATATGTATG [CACACA_site932]” was tested, and the “gcPBM binding intensity (ln)” value was 6.42.
With “ATATGTAAAATGAAGATACATACATACATACATACA [CACACA_negctrl_site715]” the “gcPBM binding intensity (ln)” value was 7.53.
In the case of CAGTTGTTAATTTGTGTGCACCAAATATTATACATA, the “gcPBM binding intensity (ln)” value was 10.5.
With “TGAACATATTAAAATTGTACATATGCACAATATGTA [XGTACX_site6801]” the “gcPBM binding intensity (ln)” value was 9.28.
For “TGTAAATTATAACGTGCACACATATTTAAAATGAAA [CACACA_site8915]”, the “gcPBM binding intensity (ln)” value was 9.88.
“TTAATATGAAATAAATGTACATAATACATAATAAAA [XGTACX_site6194]” was tested, and the “gcPBM binding intensity (ln)” value was 6.44.
“TTTTTTTTTTTTAATACACACATATTTATATTTATT [CACACA_site7802]” was tested, and the “gcPBM binding intensity (ln)” value was 6.63.
With “AAATGTGAACTATAATAATTTCAACGTCTGATATAA [TGCATGCA_negctrl_site440]” the “gcPBM binding intensity (ln)” value was 5.94.
For “ATAATATATTTTTGAACACACAATATAGATTTATAT [CACACA_site7857]”, the “gcPBM binding intensity (ln)” value was 6.35.
With “ATTGAATTCCAACTGGTGCACCAGTAAGATTGAAAA [GTGCAC_site9895]” the “gcPBM binding intensity (ln)” value was 10.1.
With “TGTGCATAAATTTATGCACACATAAAAAAAAAAAAA [CACACA_site8954]” the “gcPBM binding intensity (ln)” value was 11.
“GGATTTATTTTATATACACACATACCTATATTTATA [CACACA_site7084]” was tested, and the “gcPBM binding intensity (ln)” value was 6.84.
With “TATTTGTAAATCGATACACACATATATCTTAATATA [CACACA_site4273]” the “gcPBM binding intensity (ln)” value was 6.28.
In the case of “AAATTTATATATAGTTGTACAAAAATATGTTTCGTA [XGTACX_site4801]”, the “gcPBM binding intensity (ln)” value was 6.62.
With “AAGCCTTAAAAGGAAAGTACGTATATATATATATAT [XGTACX_site8559]” the “gcPBM binding intensity (ln)” value was 9.48.
“AAGATAAAATGATGCACACAAAAGGGTGTAATATAT [CACACA_site1706]” was tested, and the “gcPBM binding intensity (ln)” value was 8.59.
“TAAATTTTTAAATACACACATACACCCATACAGACA [CACACA_site548]” was tested, and the “gcPBM binding intensity (ln)” value was 7.18.
For “GATATCCTTATATTTGCACACACACCCAATAAAATG [CACACA_site1028]”, the “gcPBM binding intensity (ln)” value was 9.87.
“ATATATTTATTTTGTGCACACAACGCAAACCTTTTA [CACACA_site3508]” was tested, and the “gcPBM binding intensity (ln)” value was 11.3.
With “ATTATATATATTTATGCACACAAAATATATTATATA [CACACA_site9244]” the “gcPBM binding intensity (ln)” value was 10.1.
With “TTTAAATTTTAATATGCACACAAAATGTTATATTAA [CACACA_site8015]” the “gcPBM binding intensity (ln)” value was 9.9.
